Source: PubChem BioAssay (The Scripps Research Institute Molecular Screening Center)
An excerpt weighted towards active compounds, which were near 0.9% of everything screened.
SRC1 TRFRET art = TR-FRET artefact, counter-screen to PPARgamma/SRC-1 agonist assay; TR-FRET detection artefact counter-screen, emission ratio; hits give high values; TR-FRET ratio at 8 µM; hit rate 0.34% among 99,000; AID 1051; in the data active means TR-FRET ratio above about 2300
SRC2 TRFRET art = counter-screen for PPARgamma SRC-2 recruitment agonists: TR-FRET artefact. hits give high values. TR-FRET ratio at 8 µM. hit rate 0.4% among 200,000
SRC3 TRFRET art = TR-FRET artefact, counter-screen to PPARgamma/SRC-3 agonist assay; PPARgamma/SRC-3 format; hits give high values; TR-FRET ratio at 8 µM; hit rate 0.39% among 99,000; AID 1048
PPARg SRC-2 ag = agonists of SRC-2 recruitment by human PPARgamma; PPARgamma LBD-SRC-2 recruitment, biochemical; hit rate 0.34% among 200,000; AID 1032; activation, % at 8 µM; in the data active means activation above about 22%;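 further: 0% = vehicle and 100% = reference agonist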
PPARg SRC1 recr = agonists of human PPARgamma SRC-1 coactivator recruitment; P37231; PPARgamma-SRC-1 coactivator recruitment biochemical assay; activation, % at 8 µM; hit rate 0.41% among 200,000; in the data active means activation above about 19%;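 further: 0% = DMSO and 100% = reference agonist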
PPARg SRC-3 ag = PPARgamma-driven SRC-3 recruitment agonism. biochemical PPARgamma/SRC-3 coactivator recruitment assay. AID 731. P37231. activation, % at 8 µM. hit rate 0.26% among 200,000; in the data active means activation above about 23%;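 further: 0% = DMSO and 100% = reference agonist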
PPARg SRC2 conf = human PPARgamma SRC-2 recruitment agonism, confirmation | hit rate 52% among 790 | shares compounds with PPARg SRC-3 ag | AID 1297 | biochemical SRC-2 recruitment by PPARgamma | activation, % at 8 µM; in the data active means activation above about 22%;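 further: 0% = vehicle alone and 100% = reference agonist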
PPARg SRC1 ag = confirmation of agonists of SRC-1 recruitment by human PPARgamma; shares compounds with PPARg SRC-3 ag; AID 1300; activation, % at 8 µM; PPARgamma–SRC-1 coactivator recruitment biochemical assay; hit rate 43% among 790; in the data active means activation above about 20%;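 further: 0% = vehicle wells and 100% = reference agonist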
PPARg SRC3 ag = human PPARgamma SRC-3 recruitment agonism, confirmation. shares compounds with PPARg SRC-3 ag. biochemical PPARgamma-SRC-3 coactivator recruitment, agonist mode. activation, % at 8 µM. hit rate 29% among 790. AID 1301; in the data active means activation above about 24%;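 further: 0% = vehicle wells and 100% = reference agonist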
Target sequence (P37231 whole entry, looked up): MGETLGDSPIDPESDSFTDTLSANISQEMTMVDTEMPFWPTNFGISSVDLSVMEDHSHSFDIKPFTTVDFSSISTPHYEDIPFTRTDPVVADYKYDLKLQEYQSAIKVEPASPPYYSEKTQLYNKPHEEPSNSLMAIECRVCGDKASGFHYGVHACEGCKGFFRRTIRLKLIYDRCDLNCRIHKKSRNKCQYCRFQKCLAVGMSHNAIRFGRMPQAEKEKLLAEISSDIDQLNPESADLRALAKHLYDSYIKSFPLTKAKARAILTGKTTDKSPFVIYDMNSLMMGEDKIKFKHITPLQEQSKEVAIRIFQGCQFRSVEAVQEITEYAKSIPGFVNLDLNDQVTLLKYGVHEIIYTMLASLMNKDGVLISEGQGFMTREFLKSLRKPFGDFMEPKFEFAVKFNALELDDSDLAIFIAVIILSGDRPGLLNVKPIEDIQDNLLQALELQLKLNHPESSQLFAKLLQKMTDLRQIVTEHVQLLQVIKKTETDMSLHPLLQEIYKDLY
Target sequence (Q9Y6Q9 whole entry, looked up): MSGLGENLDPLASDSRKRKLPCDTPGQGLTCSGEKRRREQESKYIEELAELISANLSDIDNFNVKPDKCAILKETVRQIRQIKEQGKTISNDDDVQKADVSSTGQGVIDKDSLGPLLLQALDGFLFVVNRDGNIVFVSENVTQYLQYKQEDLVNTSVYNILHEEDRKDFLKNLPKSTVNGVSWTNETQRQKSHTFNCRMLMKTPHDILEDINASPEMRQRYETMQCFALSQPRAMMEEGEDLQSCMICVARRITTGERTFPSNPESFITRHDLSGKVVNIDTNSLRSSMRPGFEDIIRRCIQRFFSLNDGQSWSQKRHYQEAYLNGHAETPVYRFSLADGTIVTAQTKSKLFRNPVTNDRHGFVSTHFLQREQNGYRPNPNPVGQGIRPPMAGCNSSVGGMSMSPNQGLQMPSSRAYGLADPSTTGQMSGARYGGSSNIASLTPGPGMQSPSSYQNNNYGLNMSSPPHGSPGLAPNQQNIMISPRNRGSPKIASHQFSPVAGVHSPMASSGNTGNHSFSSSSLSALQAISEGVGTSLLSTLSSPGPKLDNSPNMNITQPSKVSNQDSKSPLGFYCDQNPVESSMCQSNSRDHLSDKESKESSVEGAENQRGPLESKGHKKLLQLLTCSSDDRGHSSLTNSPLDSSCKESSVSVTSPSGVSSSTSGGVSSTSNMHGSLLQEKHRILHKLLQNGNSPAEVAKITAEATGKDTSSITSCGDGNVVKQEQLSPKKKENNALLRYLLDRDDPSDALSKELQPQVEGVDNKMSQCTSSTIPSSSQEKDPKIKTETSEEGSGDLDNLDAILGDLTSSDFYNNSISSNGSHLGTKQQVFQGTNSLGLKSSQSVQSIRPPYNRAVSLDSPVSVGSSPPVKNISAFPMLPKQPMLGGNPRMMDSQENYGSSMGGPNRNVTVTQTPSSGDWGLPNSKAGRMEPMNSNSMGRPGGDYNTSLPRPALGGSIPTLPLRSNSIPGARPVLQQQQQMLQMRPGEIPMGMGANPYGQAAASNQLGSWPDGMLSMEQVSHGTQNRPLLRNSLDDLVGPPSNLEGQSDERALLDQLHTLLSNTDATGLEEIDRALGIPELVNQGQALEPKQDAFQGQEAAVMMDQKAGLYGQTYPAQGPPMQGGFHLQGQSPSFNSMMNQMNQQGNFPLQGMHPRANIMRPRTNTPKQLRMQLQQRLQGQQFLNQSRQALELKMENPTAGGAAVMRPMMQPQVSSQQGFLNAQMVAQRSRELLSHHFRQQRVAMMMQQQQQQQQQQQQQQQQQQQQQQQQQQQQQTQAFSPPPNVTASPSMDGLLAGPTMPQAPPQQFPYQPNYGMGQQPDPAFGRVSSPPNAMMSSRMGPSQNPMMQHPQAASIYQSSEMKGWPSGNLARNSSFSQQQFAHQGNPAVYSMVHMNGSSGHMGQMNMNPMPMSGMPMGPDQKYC
The depositor's hits bear a star; nt = no result given. Unless noted, no stated cut-off is given here; in the data, active means TR-FRET ratio above about 2000; inactive means the rest.

SMILES | SRC1 TRFRET art | SRC2 TRFRET art | SRC3 TRFRET art | PPARg SRC-2 ag | PPARg SRC1 recr | PPARg SRC-3 ag | PPARg SRC2 conf | PPARg SRC1 ag | PPARg SRC3 ag
COc1ccc(CCn2c(-c3ccc(Cl)cc3)n[nH]c2=S)cc1OC | 1922 | 1399 | 1596 | 5 | 4 | 8 | nt | nt | nt
CC(C)C(NC(=O)c1ccccc1)C(=O)NCCc1ccccc1 (configuration not stated) | 1705 | 1484 | 1431 | -3 | 0 | 0 | nt | nt | nt
Cc1ccc(CNC(=O)Cn2cccc2C(=O)c2ccccc2C)cc1 | 1729 | 1444 | 1741 | 7 | 6 | 5 | nt | nt | nt
COC(=O)c1[nH]c2cc(OC)ccc2c1N | nt | 1621 | nt | 14 | 11 | 28* | 17 | 7 | 10
CC(=O)c1sc(N2CCOCC2)nc1-c1ccccc1 | 2416* | 2097* | 2416* | 17 | 33* | 27* | 37* | 28* | 24
CN1/C(=C\C(=O)c2ccco2)C(C)(C)c2ccccc21 | nt | 1942 | nt | 19 | 5 | 26* | 19 | 11 | 13
COC(=O)c1c(NC(=S)Nc2ccc(CC(=O)O)cc2)sc(C)c1C | 2214 | 1741 | 1747 | 11 | 22* | 10 | 50* | 36* | 31*
O=c1c2cn[nH]c2nc(SCc2cc(=O)n3cc(Br)ccc3n2)n1-c1ccc(Br)cc1 | 3354* | 2457* | 2853* | 36* | 33* | 22 | 28* | 19 | 20
CCn1c(=O)c(=O)[nH]c2cc(C(=O)Nc3ccc(S(=O)(=O)N4CCCC4)cc3)ccc21 | nt | 1683 | nt | 10 | 13 | 26* | 3 | 5 | 4
S=c1[nH]c(-c2ccccc2)cn1/N=C/c1ccc(Br)cc1 | 1927 | 1402 | 1662 | 13 | 30* | 26* | 12 | 16 | 15
Cc1cccn2cc(-c3c[nH]c4ccccc34)nc12 | 2206 | 1734 | 1746 | 0 | 16 | 6 | nt | nt | nt
Cc1cccc(NC(=O)CNC(=O)COc2ccc(C(=O)c3ccc(F)cc3)cc2)c1C | 1970 | 1480 | 1628 | 1 | 3 | 3 | nt | nt | nt
CCS(=O)(=O)Nc1ccc(-c2nnc(SCC(=O)c3cccc(OC)c3)o2)cc1 | nt | 1712 | nt | 7 | 6 | 2 | nt | nt | nt
O=c1c2cn[nH]c2nc(SCc2ccccc2F)n1-c1ccc(Br)cc1 | 1760 | 1610 | 1579 | -1 | 7 | 3 | nt | nt | nt
Cc1ccc(C2=C/C(=C/c3cccnc3)C(=O)O2)c(C)c1 | 1774 | 1472 | 1634 | 3 | 6 | 8 | nt | nt | nt
C/C(=N\NC(=O)c1cccc(S(=O)(=O)N2CCCC2)c1)c1cccs1 | 1695 | 1411 | 1409 | 10 | -2 | 4 | nt | nt | nt
CSC1=NSC2=NC(=O)/C(=C\c3coc4ccccc4c3=O)C(=N)N12 | 1656 | 1437 | 1493 | 15 | 25* | 28* | 9 | 10 | 22
Cc1ccc2nc(N3C(=O)C(O)=C(C(=O)c4ccc(C)o4)C3c3cccc(O)c3)sc2c1 (configuration not stated) | 2305 | 1951 | 1853 | 24* | 15 | 10 | 4 | 4 | 2
Cc1ccc(N2CSC3=C(C#N)C(c4cccs4)CC(=O)N3C2)cc1 (configuration not stated) | nt | 2106* | nt | 29* | 13 | 19 | 4 | 0 | 2
Clc1ccc(-c2nnc3sc(-c4ccc(Br)o4)nn23)c(Cl)c1 | nt | 1760 | nt | 23* | 6 | 21 | 15 | 10 | 10
CC(C)C(NC(=O)C1CCCCC1)C(=O)NCCc1ccccc1 (configuration not stated) | 1871 | 1525 | 1492 | 0 | -2 | 2 | nt | nt | nt
Nc1ccccc1-c1n[nH]c(=S)s1 | 3590* | 3141* | 3076* | 54* | 54* | 43* | 40* | 31* | 25*
C#CCn1c(=NC(=O)c2ccc(Br)s2)sc2cccc(OC)c21 | nt | 4015* | nt | 30* | 24* | 33* | 46* | 32* | 26*
COc1ccccc1CN1CCNC(=O)C1CC(=O)NCCc1cnccn1 (configuration not stated) | 1726 | 1406 | 1595 | 2 | 4 | -1 | nt | nt | nt
O=C(O[C@@H]1OC2COC(=O)c3cc(O)c(O)c(O)c3-c3c(cc(O)c(O)c3O)C(=O)O[C@@H]([C@H]1O)[C@@H]2O)c1cc(O)c(O)c(O)c1 | 1985 | 1547 | 1701 | 24* | 20 | 10 | 8 | 7 | 2
SMILES | SRC1 TRFRET art | SRC2 TRFRET art | SRC3 TRFRET art | PPARg SRC-2 ag | PPARg SRC1 recr | PPARg SRC-3 ag | PPARg SRC2 conf | PPARg SRC1 ag | PPARg SRC3 ag
O=C(c1ccccc1)N1CCSc2sccc2C1=O | 2582* | 2115* | 2052* | 29* | 20 | 12 | 39* | 32* | 24*
COc1ccc(OC)c(C2C(C(=O)c3cccs3)=C(O)C(=O)N2c2cc(C)on2)c1 (configuration not stated) | nt | 1544 | nt | 2 | -6 | -2 | nt | nt | nt
COCCCNc1oc(-c2cccs2)nc1S(=O)(=O)c1ccc(C)cc1 | 1713 | 1478 | 1632 | -2 | 15 | 33* | 2 | 14 | 16
CC(=O)c1cccc(NC(=O)COc2ccccc2C(=O)c2cc(C#N)c(=O)n(C3CCCCC3)c2)c1 | 1806 | 1658 | 1952 | 2 | 0 | 1 | nt | nt | nt
c1ccc(Cc2nnc(Sc3ccccc3)c3ccccc23)cc1 | nt | 4254* | nt | 117* | 65* | 113* | 77* | 52* | 53*
NS(=O)(=O)c1ccc(-c2ccc(/C=C3\C(=O)Nc4cc(Cl)ccc43)o2)cc1 | 1718 | 1867 | 1999 | 16 | 27* | 16 | 31* | 16 | 18
COCCNC(=O)COC(=O)/C=C/c1c(C)nn(Cc2ccc(Cl)cc2Cl)c1Cl | nt | 1575 | nt | -8 | -1 | 2 | nt | nt | nt
Cc1ccc(-c2cccc(CN3CCN(C4CCN(C(C)C)CC4)C(CCO)C3)c2)o1 (configuration not stated) | 1533 | 1593 | 1626 | 2 | 0 | -3 | nt | nt | nt
Nc1nc(SCC(=O)Nc2ccc(Cl)cn2)n[nH]1 | 1896 | 1489 | 1496 | -2 | -1 | -1 | nt | nt | nt
Cn1c(=O)cc(SCC(=O)N2CCN(Cc3ccc4c(c3)OCO4)CC2)c2ccccc21 | nt | 2161* | nt | 33* | 50* | 72* | 25* | 12 | 18
C=CCn1c(=S)[nH]c2scc(-c3cccs3)c2c1=O | 3938* | 3332* | 3585* | 76* | 68* | 42* | 78* | 55* | 47*
O=C(CNC1CCCC1)Nc1ccc(N2CCCCCC2)cc1 | 1797 | 1860 | 1650 | 8 | 20* | 6 | 1 | 0 | 1
c1ccc(-c2nnsc2-c2nc3ccccc3[nH]2)cc1 | 2080 | 1693 | 1662 | 17 | 21* | 13 | 40* | 34* | 22
COc1cccc2cc(C(=O)C3=C(O)C(=O)N(Cc4ccco4)C3c3cccnc3)oc12 (configuration not stated) | nt | 2226* | nt | 26* | 27* | 40* | 23* | 14 | 14
Cc1sc(NC(=S)Nc2ccc(F)cc2)c(C(N)=O)c1C | 2290 | 1942 | 2013 | 17 | 25* | 12 | 26* | 17 | 15
